Data: ChEMBL document CHEMBL1157539, “Thousands of chemical starting points for antimalarial lead identification” (Nature, 2010)

tested on: HepG2; assay: GSK_TCMDC: Percent inhibition of human HepG2 cell line. Test compounds present at 10uM.; assay type: functional

SMILES | Inhibition
COc1cc(C)nc2ccc(NC(=O)c3ccc(C(=O)Nc4ccc5nc(C)cc(OC)c5c4)cc3)cc12 | 27%
COc1ccc(C2C(C(=O)OC3CCCC3)=C(C)NC3=C2C(=O)CCC3)cc1Br (stereo not drawn) | 0%
Cc1cccc(C(=O)NCCCN2CCC(NC(=O)/C=C/c3ccc(Cl)c(Cl)c3)CC2)c1.O=C(O)C(F)(F)F | 39%
O=C(NCCc1cccc(F)c1)c1cc(Br)cc(N2CCN(c3ccncc3)CC2)c1.O=C(O)C(F)(F)F | 34%
O=C(Nc1ccc(-c2cccc(-c3nc4cc(C(F)(F)F)ccc4[nH]3)c2)cc1)c1ccoc1 | 52%
COc1ccc2c(NN=Cc3cccc(C)n3)ccnc2c1 | 0%
Cc1cc(CNC(=O)[C@H](CC2CCCCC2)Nc2ccc(C#N)c3ccccc23)c(C(F)(F)F)o1.O=C(O)C(F)(F)F | 13%
Cc1ccccc1C1CCN(C2CCC(NC(=O)/C=C/c3cc(F)cc(F)c3)CC2)CC1 (stereo not drawn) | 53%
Cc1cc(CN2C(=O)C(c3ccccc3)(c3ccccc3)N=C2N)c(C(F)(F)F)o1 | 11%
CS(=O)(=O)CCNCc1nc(-c2ccc3ncnc(Nc4ccc(OCc5ccccc5)c(Cl)c4)c3c2)cs1.Cl | 13%
CN(C(=O)Cc1ccc(Cl)c(Cl)c1)C1CCN(CCCCCNC(=O)/C=C/c2ccc(Cl)c(Cl)c2)CC1 | 87%
CCS(=O)(=O)c1ccc(OC)c(Nc2nccc(-c3c(-c4cccc(NC(=O)c5c(F)cccc5F)c4)nn4ncccc34)n2)c1 | 27%
COc1ccccc1N1CCN(CCCCNC(=O)c2ccc(NC(=O)c3cc(Cl)cc(Cl)c3)cc2)CC1 | 9%
